# Measured values as given in the supplement of paper PMC11417369.
# In all, about 25,000 sequences were measured (“ln(normalized median fluorescence intensity)”: median about 9.7, highest 2% from about 11 on). Only a selection was taken, and the highest values are over-represented in it overall.
# Test system: PfAP2-HC AP2 domain (GST-tagged)
# Assay: gcPBM binding intensity (ln(normalized median fluorescence intensity)); higher = stronger DNA binding
# Outline: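 The binding buffer was 1× PBS containing 1% milk, 0.2 mg/ml BSA, 0.5% salmon testes DNA and 0.03% Triton X-100. In it, GST-tagged P. falciparum DNA-binding domains expressed in E. coli were applied for 1 h to an Agilent 4 × 180k array of primer-extended double-stranded 36-bp intergenic genomic probes plus negative controls. Binding intensity, read with Alexa488 anti-GST antibody and a 488 nm scan, is the highest Masliner-normalised natural-log median intensity across replicate spots of either probe orientation.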
row,Sequence,gcPBM binding intensity (ln)
1,ACTTCAAAAAAAAAAAAATATATATATATATATTAT [GTGCAC_negctrl_site158],9.33
2,TTGGCATACAGACACACACACACACCCCCACATATA [CACACA_site590],10.9
3,TTATAAATGAATAAATGTACAAAATATATATATATA [XGTACX_site8829],9.66
4,AACAAAAAAACAAACACACACACACGCATATTTATA [CACACA_site7680],11.2
5,ATATTAAGTTTTATTACACACTCTCAATTTTTATTT [CACACA_site4206],9.87
6,AAAAAAAAAAAACACACACACACACCCATACATACA [CACACA_site707],11.4
7,TATAAACACCCATATAAACACACATATAAACCAACA [CACACA_site8790],10
8,AATGGTAATCCACATACACACACACCGACACATATA [CACACA_site8876],11.1
9,TATATATATATAATTACACACAATGTTCTATATATA [CACACA_site3235],9.8
10,TATATACACAAACACACACACACATACACCCACATA [CACACA_site8504],10.8
11,TAATTTTTTAGACACACACACATATAAATATAAATA [CACACA_site6195],10.8
12,TACATAAATTAAAACACACACACACCCAAAAAAAAA [CACACA_site2261],10.5
13,AATTCAAATATAAATACACACACATAGCTACAAAAT [CACACA_site9386],10.3
14,CCAACATGCCCACGCACACACAAAAAAAGCATGCAT [CACACA_site4217],10
15,AAAAAAAATACATACACACACACACCCACATATATA [CACACA_site3561],10.6
16,AAAACAAATAGACACGCACACAAAAAAAAAAAAAAA [CACACA_site801],10.3
17,TATATTCTTTTAAACAGTACACACACACATATATAT [XGTACX_site1701],11.1
18,ACCATCCTTAATACTTATTTTTTCACAATTAAGTAA [GTGCAC_negctrl_site269],9.59
19,TAATTATGCGGACACACACACACACCCAACTAAAAA [CACACA_site5427],10.9
20,TATATAAATAGACACACACACATATAAATATAAATA [CACACA_site6503],10.4
21,ATTTCACAGAGACACACACACAATATATTTCCTTTT [CACACA_site7773],10.3
22,CATACAGATGGACACACACACACACCCACAGACAAA [CACACA_site4431],10.5
23,AAAAAAAAAAAAAACACACACACAAATACAAATGGT [CACACA_site1721],10.5

row,Sequence,gcPBM binding intensity (ln)
1,AATATGTACAGACATACACACATATTTATATTTATA [CACACA_site6694],9.88
2,AAAAAAAAAAAACACACACACAAAAAAAAATATATA [CACACA_site1105],11.3
3,ATTTTATTTTTTAAAGGTACAGTTACAGCTTATATA [XGTACX_site7513],9.51
4,AAAAAAAAAAAAAACACACACACACGCAAATACATA [CACACA_site6474],11.4
5,AAAAGGAAAAATATCACACATATATATATATATATA [CACACA_site5586],9.69
6,TATATATTTTTATGTGTGCACTGTTTCATAAAAGAA,9.61
7,AAAAAACACAGACATACACACAAAAAGGTTATAAAT [CACACA_site4222],10.2
8,AAAAAAAAAAAAAAAACACACATATATCTATAATAT [CACACA_site6665],9.84
9,TATATTTCAGGGGGGAGTACAAATTTTTTTATATAA [XGTACX_site1600],10
10,AAAAAAAAAAAACACACACACATATATATATATATA [CACACA_site732],11.1
11,TCAATAAAAAAAAACGCACACACAAATATATTCCAT [CACACA_site1223],11
12,TACACAAACAGACACACACACACACGCGCACAAAAA [CACACA_site7192],11
13,ATAATGAAAAGGAACATACACACCCCATATAAATAT [CACACA_site3442],10.3
14,ACATATATATATATATATATATATATATATAGATAG [CACACA_negctrl_site783],9.92
15,AACATATACACGAACACACACACATATATATATATA [CACACA_site502],11.6
16,ATTCCACTGTTTTAGTGTACTGGTCGTTTTTTTTTT [XGTACX_site1738],9.89
17,AAAACAAATGCTTAAAGTACTTATTATTTTTCTTTT [XGTACX_site6324],9.57
18,AATAACCACCAACACACACACATATATATATATATA [CACACA_site3540],10.2
19,AGGATATGCGGACACACACACATATATATATATATA [CACACA_site5247],11
20,TATTAATTAAACCATACACACATAATTTTTTTATAA [CACACA_site843],9.85
21,CATATAAAAAGACACACACACACATATATATATATA [CACACA_site940],10.8
22,TACAATACCGTACAGGTGCAACTAGCCAAAAAAAAG,9.75
23,CATTTAACATAAATTAAACACACAATATAATACATT [CACACA_site8333],9.73

row,Sequence,gcPBM binding intensity (ln)
1,TTACTCAAACAAACAAAAAAAAAAAAAAAAAAAAAA [TGCATGCA_negctrl_site457],8.89
2,AATGTACACCCACCCACACACAAACAAATATATATA [CACACA_site5521],10.3
3,AAAAAAATAAGACACACACACAAAAAAATAAAAATA [CACACA_site6357],10.6
4,AATAAATATAGGTACACACACAAATATGTACATATC [CACACA_site6976],10.2
5,CACAAGAAAGTTCACACACACACATATATATATATA [CACACA_site6009],10.1
6,AAATTCCACGAACACACACACATATAAATAAATAAA [CACACA_site6697],10.6
7,ATAAAACAAAGACACACACACATACACAAAAAAAAA [CACACA_site7752],10.5
8,ATATTAATTATAACTTGTACGTAAAAGGAAAACAAT [XGTACX_site3269],9.76
9,ATTAAATCTATATATACACACATGTTTGGTATATTC [CACACA_site2657],9.87
10,ACAAGAGAAAAAAATACACACAAGATAAAAATGTAT [CACACA_site607],9.95
11,TTGTATATATTTATATGTACATATATTACTTTTGCT [XGTACX_site2449],9.83
12,ATACAACAGATATATACACACATATAACAATAATAA [CACACA_site7560],10
13,AAGGATATAAAAAAACGTACGTACGATAATATAATT [XGTACX_site1292],9.86
14,TATATATATATATATACACACATATATATATTTATA [CACACA_site627],10.2
15,ATATTGTAAGTAAAATGTAATAAATATAATAAAATA [CACACA_negctrl_site697],9.76
16,AAAAATTTCATATTCACACACAAAAAAAAAAAATAT [CACACA_site1592],9.96
17,ATAATTTGGAAACACACACACACACCCACATATATA [CACACA_site2286],10.5
18,CACCCACTAATAAACACACACATATATATATATATA [CACACA_site389],10.4
19,TTTCGTCATTTTGTTTTTAATTCTACAATTTAGTTA [XGTACX_negctrl_site286],9.66
20,ATATTAAACAGACACACACACATATATTTATTTATA [CACACA_site7564],10.4
21,TCTATTTTTTATATGGTGCATTGTTCTTATTAATAT [GTGCAC_site9392],9.77
22,CACCCATACACATACAAACACACATTCTATATATAT [CACACA_site1600],10.1
23,AAAACAAACAGACACACACACATATATATATATATA [CACACA_site3655],10.8

row,Sequence,gcPBM binding intensity (ln)
1,AAAAAAAAAAAAAAAACACACATATAGATTTATATA [CACACA_site7196],9.88
2,CCCACAGACGGACACACACACACATATATATATATA [CACACA_site4352],11.1
3,CAAGAAAAGAAACACACACACATATATATATATATA [CACACA_site3881],11.2
4,TATAAAAATAAGCACACACACAAATATATATTTATT [CACACA_site922],10.3
5,AATAAGCTCACGTGTCGTACATTTTTTAAAACAACC [XGTACX_site4707],9.78
6,AGATATAAGAAAAGCACACACACACTAGAAAAAAAA [CACACA_site5559],11
7,ATATATACAAGTATTTTTTTTTCAAACATTATTTTT [CACACA_negctrl_site1808],9.68
8,AATATATGTATATCCACACACATATATATATATATA [CACACA_site1633],9.96
9,ATAAATATAGGACACACACACATATTATATATATAT [CACACA_site5658],10.5
10,TTTCATTTTTTTACATGTACGCAAAAGTGTGTAGTT [XGTACX_site6582],9.78
11,ATATAACATGGACACACACACATATATATATATTAT [CACACA_site6135],10.4
12,AAAAATATAAACTGCACACACACAAAAAAAGAAAAA [CACACA_site648],10.8
13,TTTAATTTATATTTTGTGCACATCTTATTATATATA [GTGCAC_site9630],9.88
14,GACACCCATAAATATACACACGCACAACACAAAATA [CACACA_site8944],9.98
15,TACATAAATTAAAACACACACACACTAATAAAAAAA [CACACA_site8712],11.3
16,TCTTTATTATTCGCCACACACATATATATATATATA [CACACA_site3077],10.1
17,CATCATATAAATTCAAGTACAAGAAAAAGTAATATA [XGTACX_site2383],9.64
18,TTATTCTTTTAATATACACACTTTGTCTTTTCGCGC [CACACA_site5525],9.9
19,ATACACAAAATTATTAAATCAATAAATATATGGTTT [CACACA_negctrl_site353],9.57
20,AACGAAGCATAAAATGTTATGTATATATATAAATAT [TGCATGCA_negctrl_site304],9.79
21,TATCCATATTTGTTCACACACACACCGATTTATATA [CACACA_site5888],10.2
22,TTTTAATTAGTACAAACACACATATACACCCAAAAA [CACACA_site5422],10
23,ATATATAATATTTATTGTACTATTTTATTTTTATAA [XGTACX_site705],9.62
